Test results taken from PubChem BioAssay AID1347416 (National Center for Advancing Translational Sciences (NCATS), 2020).
The campaign covered roughly 4,100 compounds. About 1,600 (39%) were called active. Another 25% or so got no clear call; they are omitted. The call rests on the fitted dose curve; in most records, active means well fitted inhibition curve with a large enough effect; inconclusive means small, poorly fitted or top-dose-only effect; inactive means no such curve, though single readings can be large or run the other way. Some of the results follow.

test: qHTS Validation assay for Inhibitors of Plasmodium falciparum Dd2 growth in vitro; further: nearly all actives have a fitted effect of over 70% in size; conditions: P. falciparum Dd2 in RBCs, SYBR Green growth, 72 h; series mostly up to 28.7 µM; activity change, negative = inhibition: at the top concentration
Text: Malaria, a parasitic disease spread to humans through the bite of a Plasmodium infected Anopheles mosquito, continues to be a global health burden affecting millions of people, with an estimated 228 million cases and 405,000 deaths in 2018. Concerns about safety and limitations of current antimalarial treatments strongly emphasize the need to develop new therapeutic options. The scarce number of chemotypes and validated drug targets with efficacy against the liver stage, have hindered development of new antimalarials. To address this, a chemoprophylactic drug discovery effort was conducted through a combined phenotypic high-throughput asexual blood stage and liver stage screen, providing a robust foundation to identify liver-stage active lead chemotypes. Compounds were initially screened against Plasmodium falciparum Dd2 strain parasites using a in vitro SYBRGreen-1 based 72 hr proliferation assay to identify novel chemotypes to advance to liver stage assays. NIH/NCATS Early Translation Branch Assay Submitter (PI): Anton Simeonov Ph.D.
[…] Assay Protocol: PROTOCOL TABLE (as described by Inglese et al., 2007) SEQUENCE No. (e.g., 1, 2, 3, etc.); PARAMETER (e.g., Cells, Incubation, Reagent, etc.); VALUE; DESCRIPTION SEQUENCE, Parameter, Description 1; Reagent; 3 uL complete malaria growth medium, 1536 TC treated Black clear bottom plate 2; Controls; 23 nL positive control artesunate (300 nM final) to column 1; Neutral control DMSO to columns 2-4 3; Compound; 23 nL of compounds in dose response concentration (29 uM to 0.5 nM final) 4; Reagent; 5 uL malaria infected red blood cells (2.5% hematocrit final, 0.3% parasitemia 5; Time; 72 hours at 37C (5% O2, 5% CO2, 90% N2; 95% Rh) 6; Reagent; 2 uL lysis buffer/SYBRGreen-1, 25 sec shake immediately following dispense 7; Time; ~16 hours at 37C (5% O2, 5% CO2, 90% N2; 95% Rh) 8; Detector; EnVision (PerkinElmer) bottom read at 485/14nm excitation and 535/25 nm emission NOTES (numbers refer to sequence above): 1; Complete Malaria Growth Media: 1X RPMI-1640 w/L-glutamine, 5.5g/L Albumax II, 367 uM Hypoxanthine, 25 mM HEPES, 0.25% Sodium Bicarbonate, 35 uM Gentamicin sulfate 2; Controls were added using the Kalypsis Pintool (Wako USA) equipped with 1536 pinhead 3; Compounds were added in a 7-point, titration with a high final concentration of 29 uM by Pintool from seven inter-plate titrations of library plates and two DMSO control plates at the beginning and end (see Yasgar et al., 2008). 4; Red blood cells infected with Plasmodium falciparum Dd2 parasites were used. 6; Lysis buffer: 20 mM Tris-HCl, 10 mM EDTA, 0.16% Saponin, 1.6% Triton-X, 10X SYBR Green. REFERENCE: Inglese J, Shamu CE, Guy RK. 2007. Reporting data from high-throughput screening of small-molecule libraries. Nat Chem Biol. doi:10.1038/nchembio0807-438 Yasgar A, Shinn P, Jadhav A, Auld D, Michael S, Zheng W, Austin CP, Inglese J, Simeonov A. 2008. Compound Management for Quantitative High-Throughput Screening. J Lab Autom 13:79-89. doi:10.1016/j.jala.2007.12.004
On the % scale 0 is the no-effect control and ±100 the full control effect; potency means the concentration at half of the fitted maximal effect.

SMILES	Potency	activity change, negative = inhibition
Cc1ccsc1C(=O)N1CCC(n2cc(-c3nc(C(C)C)no3)nn2)CC1	–	26.4% (inactive)
CN(C)CCN1C(=O)c2oc3ccc(Cl)cc3c(=O)c2C1c1cccc(Br)c1 (stereo not given)	0.531 µM (active)	–
COc1ccc(C(CCN2CCN(c3ccccc3)CC2)c2c(O)cc(OC)cc2OC)cc1 (stereo not given)	0.944 µM (active)	–
CCOc1ccc(S(=O)(=O)Nc2ccc3oc4c(c3c2)CC(C)CC4)cc1 (stereo not given)	–	27.2% (inactive)
CCN(CC)c1ccc(-n2nc3cc(C)c(NC(=O)c4ccccc4F)cc3n2)cc1	–	-28.1% (inactive)
CCN(CC)CCNC(=O)c1ccc(NC(=O)c2cc(-c3ccncc3)nc3ccccc23)cc1	–	-24.5% (inactive)
CC1=C[C@@H](CNCc2cccnc2)[C@H](C(C)C)C[C@H]1Cc1nnc(-c2ccc([N+](=O)[O-])cc2)o1	5.31 µM (active)	–
CCCC(=O)Nc1sc2c(c1C(=O)Nc1ccccn1)CCCC2	–	5.63% (inactive)
Cc1cc(N2CCN(C)CC2)nc2ccc(NC(=O)c3ccc(Br)o3)cc12	6.68 µM (active)	–
c1ccc(-c2noc(-c3ccn4c(CN5CCN(c6ccccn6)CC5)nnc4c3)n2)cc1	–	-6.11% (inactive)
COc1cccc(CN2CCCN(Cc3ccncc3)C(c3ccccc3)CC(=O)NCC2)c1 (stereo not given)	7.5 µM (active)	–
O=C(/C=C/c1ccccc1)Nc1cccc(C(=O)O)c1	–	36.5% (inactive)
CN(C)c1ccc2ncc(Nc3ccc(Oc4ccccc4)cc3)n2n1	8.63 µM (active)	–
CCOC(=O)c1c(CSC(=N)N)n(-c2ccc(C)cc2)c2cc(Br)c(OC(C)=O)cc12	5.96 µM (active)	–
COc1ccc(S(=O)(=O)N2CCC(CC(=O)NCc3ccccc3)C2)cc1 (stereo not given)	–	3.39% (inactive)
O=C(Nc1ccc2c(N3CCOCC3)ncnc2c1)c1ccc(Br)o1	2.66 µM (active)	–
CCOC(=O)CCCOc1cccn2c(=O)c(-c3cc(C)n(-c4ccc(Cl)cc4)n3)c(C)nc12	10.6 µM (active)	–
CCCCn1c(=N)c(C(=O)NC2CCCCC2)cc2c(=O)n3cccc(C)c3nc21	1.5 µM (active)	–
CCN(CC)C(=O)Cn1c(=O)n(-c2ccc(Cl)cc2)c(=O)c2c3c(sc21)CCCCC3	–	18.7% (inactive)
COCCNC(=O)C1COC2(CCN(C(=O)c3ccc(Cl)cc3)CC2)N1C(=O)c1ccccc1C (stereo not given)	–	-12.4% (inactive)
O=C(N[C@H]1CCN2C(=O)c3ccccc3NC(=O)[C@@H]2C1)c1cccs1	–	27.3% [at 43.1 µM] (inactive)
COc1ccc(-n2c(/C=C(\C)O)nc(=O)c3c(C)cc(C)nc32)cc1	3.35 µM (active)	–
C=C(C)COc1ccc(-c2ncnc(C(F)(F)F)c2-c2ccc(OC)cc2)c(O)c1	2.99 µM (active)	–

SMILES	Potency	activity change, negative = inhibition
CCN(CC)c1ccc(C(=O)N2CCCC(n3cc(-c4noc(C)n4)nn3)C2)cc1 (stereo not given)	–	-5.7% (inactive)
CC1CCCN(Cc2c(O)ccc3c(=O)c(-c4ccc(Cl)cc4)coc23)C1 (stereo not given)	1.88 µM (active)	–
COc1ccc(S(=O)(=O)N2CCN(C(=S)NCC3CCCO3)CC2)cc1OC (stereo not given)	6.68 µM (active)	–
Cc1cccc(C)c1NC(=O)CN1C(=O)NC(c2ccccc2Cl)C2=C1COC2=O (stereo not given)	–	-22% (inactive)
CC(C)c1ccc(-c2noc(SCC(=O)N(C)c3ccc(F)cc3)n2)cc1	0.944 µM (active)	–
COc1cccc(S(=O)(=O)N2CCC3(CC2)C(OC)C(=O)N3c2cccc(F)c2)c1 (stereo not given)	–	9.51% (inactive)
CCc1noc(-c2cccn3c(CNC(=O)c4cccc(N(C)C)c4)nnc23)n1	–	4.51% (inactive)
COc1cc(CN2Cc3ccccc3C2)ccc1OCC(O)CN1CCOCC1 (stereo not given)	–	39.4% (inactive)
C[C@H]1CN=C(N(C)C)N1CCC1CCCCC1	–	-7.45% (inactive)
COc1ccc(C2Cn3nnc(C(=O)NCc4ccc(F)cc4Cl)c3CO2)cc1 (stereo not given)	–	-9.54% (inactive)
CCN(CC)C(=O)c1sc(NC(=O)C(C)Sc2nc(-c3ccccc3)cc(C(F)(F)F)n2)c(C(=O)OC)c1C (stereo not given)	0.596 µM (active)	–
CC1=C[C@@H](CNCc2cccnc2)[C@H](C(C)C)C[C@H]1Cc1nnc(-c2ccc(N(C)C)cc2)o1	5.31 µM (active)	–
COCCCn1c(=N)c(C(=O)NCC2CCCO2)cc2c(=O)n3cc(C)ccc3nc21 (stereo not given)	–	20.7% (inactive)
COc1ccc(CNC(=O)Cn2c(SCC(=O)N(C)c3ccccc3)nc3ccccc32)cc1	–	21.9% (inactive)
O=C1CCN(C2CCCC2)CCCC(c2nc(-c3cccnc3)no2)CCN1 (stereo not given)	–	-12.4% (inactive)
O=C(c1ccc([N+](=O)[O-])o1)N1CCN(c2nc3c(Cl)cccc3s2)CC1	4.22 µM (active)	–
CC(=O)Nc1ccc2nnc(-c3ccc(C(=O)N4CCCCCC4)cc3)n2c1	8.41 µM (active)	–
COc1cccc(OC)c1CN1CCC2(CC1)CC(O)CCO2 (stereo not given)	–	-0.9% (inactive)
Cc1ccc2oc(=O)n(CCOc3ccccc3C)c2c1	4.73 µM (active)	–
CCOC(=O)c1c(CNc2ccncc2)n(C)c2cc(Br)c(O)cc12	2.66 µM (active)	–
CCSc1nc2sc3c(c2c(=O)n1-c1ccccc1)CCN(C)C3	6.68 µM (active)	–
N=c1ccn(Cc2ccc(Cl)cc2)cc1	8.41 µM (active)	–
